In the library only some 2.3% were active in any assay of this set; here they are far more common.
aSyn yeast inh: alpha-synuclein toxicity inhibition in yeast | Yeast expressing alpha-synuclein, growth rescue, BacTiter-Glo, 24 h | Potency, µM (top dose mostly 46.1 µM), inactives show at the top dose growth rescue (activation), hits mostly activators | 0.14% of 370,000 active; also: potency is read from the fitted curve at half-maximal effect; % of control where 0% means no effect; nearly all actives have a fitted effect of over 65% in size
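Readout is rescue of growth in alpha-synuclein-expressing yeast, so inhibitors of toxicity appear as activators. Growth after 24 hr at 30 deg C in galactose medium is quantified by luminescence.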
FUS suppressor: FUS proteinopathy suppression in yeast; S. cerevisiae FUS-expressing, growth rescue, OD600, 24 h; Potency, µM (highest dose often 76.6 µM), actives largely listed as activators; 0.24% of 390,000 active; AID 1347120;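 also: potency is read from the fitted curve at half-maximal effect; plate controls were DMSO vehicle for no effect and reference control for full effect; nearly all actives have a fitted effect of over 55% in size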
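Yeast expressing FUS under galactose induction, OD 0.005 in 2% galactose medium; compounds in a dilution series, 24 h at 30C. Growth rescue by absorbance at 600 nm; CP55940 positive control, DMSO negative.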
Abeta rescue: restores growth of yeast expressing A-beta42 peptide; 0.063% of 410,000 active; Potency, µM (top dose mostly 46.1 µM), most hits filed as activators; yeast expressing A-beta42, growth rescue, OD600, 48 h; response scale: 0% DMSO, 100% iron-clioquinol control; AID 1347071; also: potency is read from the fitted curve at half-maximal effect; nearly all actives have a fitted effect of over 55% in size
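Yeast growth medium received pinned compounds, then yeast cells expressing toxic A-beta were added; plates incubated at 30 C for 48 hr. Growth read as absorbance at 600 nm, normalized to DMSO and equimolar FeCl3 plus clioquinol controls.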
TDP-43 yeast inh: inhibitors of TDP-43 toxicity in yeast; TDP-43 expressing yeast growth rescue, BacTiter-Glo, 24 h; Potency, µM (highest dose often 46.1 µM), without a hit: at the top dose growth rescue (activation), most hits filed as activators; 1.8% of 410,000 active; also: potency is read from the fitted curve at half-maximal effect; % of control where 0% means no effect; nearly all actives have a fitted effect of over 50% in size
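Cell-based yeast growth screen: TDP-43 expression induced in galactose, inoculum OD600=0.02 after raffinose pregrowth to mid-log. Read-out BacTiter-Glo luminescence at 24 hr, 30 deg C; inhibition of toxicity seen as signal increase.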
pAkt inh: inhibitors of Akt phosphorylation | activity change, % for hits at 50 µM | 0.32% of 360,000 active | Neuro2A IGF-stimulated pAkt S473 HTRF, 20 min; stronger effect = lower value; in the data active = activity change below about -80%; inconclusive = mostly about -51% to -80%; also: % is scaled to controls: 0 for no effect and ±100 for the full control effect
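Neuro2A cells in DMEM with 0.5% FBS, overnight at 37 deg C, given compound at single 50 µM final, then IGF (6 nM final) for 20 min at 37 deg C. Lysed; phospho-Akt Ser473 by HTRF after 24 h, 665/615 ratio.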
Active calls of the source: *; i = inactive; ? = inconclusive; · = not tested or not shown; ! = not active in a repeat; [ ] = another dose, or the depositor's remark. Unless noted, calls follow the shape of the dose curve; as a rule, active = well fitted curve in the direction sought with a large enough effect; inconclusive = small, poorly fitted or top-dose-only effect, or another doubt; inactive = no such curve, though single readings can be large; an effect the other way counts as inactive or inconclusive.

SMILES | aSyn yeast inh | FUS suppressor | Abeta rescue | TDP-43 yeast inh | pAkt inh
O=C(CN1C(=O)COc2ccc(S(=O)(=O)N3CCOCC3)cc21)N1CCN(c2ccc(F)cc2)CC1 | -1% | i | i | 8% | ·
COc1cc(/C=C/c2ccc3cccc(O)c3n2)cc(OC)c1OC | -10% | i | i | 22% | i
COc1cccc(Nc2nc3ccccc3n3cnnc23)c1 | 0% | i | i | 13µM* | i
Cc1cccc(NS(=O)(=O)c2ccc3c(c2)CCN3C(=O)C2CCC2)c1 | · | i | i | ? | ·
O=S(=O)(NC(=S)NC1CCCCC1)c1ccc(Br)cc1 | 11% | i | i | 20µM* | i
COc1cccc(OC)c1-c1nn2c(-c3ccccc3Cl)nnc2s1 | -1% | ? | i | 16µM* | i
O=C(OCCOc1cccc(Cl)c1)c1ccc2ncsc2c1 | 1% | i | i | 14µM* | i
Cc1cccc(-c2noc(CNC(=O)c3ccc(C)cc3C)n2)c1 | · | i | i | 2% | ·
Cc1ccnc2c([N+](=O)[O-])cccc12 | -2% | · | · | · | ·
COc1ccc(S(=O)(=O)n2nc(C)c(S(=O)(=O)N3CCC(C)CC3)c2C)cc1OC | · | i | i | 18% | ·
Cc1cc(-c2ccc([N+](=O)[O-])cc2)nc2ccccc12 | -7% | i | i | -8% | i
Cc1noc(C)c1NC(=O)N(C)C[C@@H]1OCc2ccccc2-c2c(n(C)c3ccccc23)C(=O)N([C@H](C)CO)C[C@H]1C | -2% | i | i | 0% | i
CCOC(=O)c1sc(NC(=O)c2cc3nc(-c4ccc(Br)cc4)cc(C(F)(F)F)n3n2)c(C(=O)OCC)c1C | · | i | i | -1% | ·
CCOc1ccccc1NC(=O)Cc1coc2cc(C)ccc12 | 8% | i | i | 12% | i
CCN1C(C(=O)c2ccccc2)=C(OC(=O)C(C)C)c2ccccc2S1(=O)=O | · | i | i | 18µM* | ·
O=C(NCCc1csc(-c2ccc(C(F)(F)F)cc2)n1)c1ccccc1Cl | · | i | i | ? | ·
CCc1ccc(OCC(=O)NCc2nc(-c3cccc(C)c3)no2)c(Br)c1 | · | i | i | 1% | ·
Cc1cc(N/N=C/c2ccc(O)cc2O)nc(-n2nc(C)cc2C)n1 | -3% | i | i | 5% | i
CCOc1ccc(C(=O)Nc2cccc(C)n2)cc1 | -13% | i | i | -7% | i
Cc1cnc(NC(=O)c2ccc3c(c2)C(=O)N(Cc2ccco2)C3=O)s1 | -11% | i | i | -5% | -120%*
CCCCCCC1CCC(C(=O)NC(C(=O)O)C(C)C)CC1 (centres undefined) | · | i | i | 20µM* | ·
C=CCc1ccccc1OCC(O)CN1C(=O)c2ccccc2C1=O (centres undefined) | 17% | i | i | 11µM* | i
COc1ccc2c(c1)c1c(c(=O)n(-c3ccc(OC)c(OC)c3)c(=O)n1Cc1ccccc1C)n2C | -3% | i | i | ? | ·
Clc1cccc2sc(N3CCN(c4ccccc4)CC3)nc12 | 0% | i | i | 3.5µM* | i
Cc1ccc(-c2c(C(=O)NCCc3ccc(Cl)cc3)oc(=O)c3ccccc23)cc1 | · | 16µM* | i | -9% | ·
SMILES | aSyn yeast inh | FUS suppressor | Abeta rescue | TDP-43 yeast inh | pAkt inh
O=C(Nc1cccs1)Nc1ccc(Br)cc1F | -21% | i | i | 14µM* | i
Cc1ccc(-c2cnc(-c3ccncc3)o2)cc1 | 5% | i | i | 16µM* | i
O=C1[C@@H]2CSC(c3ccc(F)cc3)N2C(=O)N1c1ccc(Cl)cc1 (some centres undefined) | · | i | i | 14µM* | ·
CCN(CC)c1nc(-c2ccc(C(C)(C)C)cc2)nc2ccccc12 | · | i | i | 11% | ·
Cc1ccccc1-c1nc2ccccc2[nH]1 | -6% | i | i | -4% | -124%*
Cc1c(Cl)cccc1NC(=S)N=Nc1c(O)n(CN2CCOCC2)c2ccccc12 | 1% | i | 22µM* | 15% | i
Cc1ccccc1NC(=O)c1ccc(-c2ccc(Cl)cc2Cl)o1 | 1% | i | ? | 20µM* | i
Nc1nn(-c2ccccc2)c(N)c1N=Nc1ccccc1 | -13% | · | i | ? | i
O=C1c2nc3ccccn3c2C(=O)N1Cc1ccccc1 | 10% | i | i | 0% | i
Cc1cc(N/N=C/c2cccc([N+](=O)[O-])c2)nc(-n2nc(C)cc2C)n1 | -6% | i | i | 14% | i
CCCCCCCc1n[nH]c(=S)n1Cc1ccccc1 | 2% | i | ? | 16µM* | i
CCC(=O)N1c2ccc(S(=O)(=O)CCC(=O)NCc3ccc(OC)cc3)cc2CC1C (centres undefined) | · | i | i | 18% | ·
C=CCn1c(-c2cccc(Cl)c2)n[nH]c1=S | -1% | i | i | ? | -109%*
C=CC(C)=C[C@@]1(C)SC(=O)C(C)=C1O | -2% | · | · | · | ·
CCCOC(=O)c1cccc(NC(=O)C(C)(C)C)c1 | -10% | i | i | ? | i
COC(=O)c1ccc(Cl)c(NS(=O)(=O)c2ccc3c(c2)OCCO3)c1 | 6% | i | i | 25µM* | i
O=C(N/N=C\c1c(O)ccc2ccccc12)c1cncc(Br)c1 | 20µM* | i | ? | 19% | i
CCOC(=O)c1cn(-c2ccccc2)nc1-c1ccncc1 | 13% | i | i | 14% | -118%*
CCCNC(=O)c1noc2c1CCc1cc(OC)ccc1-2 | 0% | i | i | 13µM* | i
O=C(Nc1ccc2c(c1)C(=O)N(c1ccccc1)C2=O)C1CCCO1 (centres undefined) | -8% | i | i | 13µM* | i
COc1ccc(C2C(=O)N(C3CCCCCC3)CC(=O)N2Cc2ccc(C)cc2)cc1 (centres undefined) | · | i | i | -9% | ·
Cc1cccc2c1nc(-c1ccccc1)n1nnnc21 | -4% | i | i | -11% | i
Oc1c(N=NC(=S)Nc2ccccc2F)c2ccccc2n1Cc1ccccc1Cl | 4% | i | i | ? | i
CN1C(=O)C(CC(=O)N2CCN(C(c3ccccc3)c3ccccc3)CC2)N(C)C1=O (centres undefined) | 0% | i | i | 0% | -115%*

Assay outcomes as filed in PubChem BioAssay.
